# Results taken from PubChem BioAssay (Tox21).
# Inconclusive results are not listed. Where a call stands in place of a potency, no number is given. The source holds several records for some structures; these can differ, active in one and inactive in another. The source made the active and inactive calls. The call rests on the fitted dose curve.
# Experiment: p53 small molecule agonists, cell-based qHTS assay with rat liver microsomes: qHTS cell viability counter screen (AID 1963580); further: nearly all actives have a fitted effect of over 45% in size
# Conditions: p53RE-bla HCT-116 + rat microsomes, ATP viability, 16 h; series mostly up to 66 µM; activity change, negative = cytotoxicity: at the top concentration
# From the text: National Center for Advancing Translational Sciences [NCATS]
# Division of Preclinical Innovation [DPI]
# U.S. Environmental Protection Agency [EPA]
# National Institutes of Environmental Health Sciences [NIEHS]
# National Toxicology Program [NTP]
# U.S. Food and Drug Administration [FDA]
# p53, a tumor suppressor protein, is activated following cellular insult, including DNA damage and other cellular stresses. The activation of p53 regulates cell fate by inducing DNA repair, cell cycle arrest, apoptosis, or cellular senescence. The activation of p53, therefore, is a good indicator of DNA damage and other cellular stresses. The CellSensor p53RE-bla HCT-116 cell line contains a stably integrated beta-lactamase reporter gene under control of the p53 response elements. The activation of the reporter gene under culture conditions can be detected by fluorescence intensity. This cell line was used to screen the Tox21 10K compound library in the condition of presence of rat liver microsomes and to identify agonists that activate the p53 signaling pathway after in vitro metabolic activation (Ooka et al., Archive of Toxicology 96:1975-1987, 2022). The cytotoxicity of the Tox21 compound library against the p53 RE-bla HCT-116 cell line was tested in parallel by measuring the intra cellular ATP content in the same wells.
# Tox21 Assay Protocol Summary:
# The p53RE-bla cells were dispensed at 4,000cells/3ul/well in 1536-well black-clear bottom plates. After the assay plates were incubated at 37 C, 5% CO2 incubator for 5 hours, 23 nL of compounds dissolved in DMSO, positive controls or DMSO only was transferred to the assay plate. Following compound addition, 3 uL of rat liver microsomes (Molecular Toxicology, Boone, NC) at final concentration of 0.5 mg/mL and 1uL of B-Nicotinamide adenine dinucleotide 2'-phosphate (NADPH) at final concentration of 0.5 mg/mL were transferred to the assay plate. The plates were incubated at 37 C for 16 hours. 1 uL of LiveBLAzer detection mixture was added to each well and the plates were incubated at room temperature in the dark for 2 h. Fluorescence intensity at 460 and 530 nm emission and 405 nm excitation were measured by an Envision plate reader. For cell viability readout that measures cytotoxicity, 4 ul/well of CellTiter-Glo reagent was added into the assay plates using a Flying Reagent Dispenser. After 30 min incubation at room temperature, the luminescence intensity in the plates was measured using a ViewLux plate reader.
# Potency means the concentration at half of the fitted maximal effect.
SMILES,Potency,"activity change, negative = cytotoxicity"
CCC[N+](=O)[O-],44.9 µM (active) and inactive,
CNC(=O)N(C)c1nnc(C(C)(C)C)s1,inactive,
C=C(C)[C@@H]1CC=C(C=O)CC1,,-5.69% (inactive)
CC1(C)C(=O)NC(=O)NC1=O,,-2.14% (inactive)
COc1cc(OC)nc(Oc2cccc(Oc3nc(OC)cc(OC)n3)c2C(=O)O)n1,,-12.7% (inactive)
Clc1cccc(Cl)c1Cl,inactive,
COP(=S)(OC)Oc1ccc(S(=O)(=O)N(C)C)cc1,inactive,
C=C1CC[C@@]2(O)[C@H]3Cc4ccc(O)c5c4[C@@]2(CCN3CC2CC2)[C@H]1O5,,18.1% [at 30.3 µM] (inactive)
O=C(O)COc1ccc(Cl)cc1Cl,inactive,
CN1C(=O)NC(=O)C(C)(C2=CCCCC2)C1=O (stereo not given),,4.27% [at 30.3 µM] (inactive)
Cc1ccc(C(=O)Cl)cc1,,-3.59% (inactive)
CC[N+]1(C)CCCC1,inactive,
O=C(Cl)OCCOCCOC(=O)Cl,,-0.153% (inactive)
CCOCN(C(=O)CCl)c1c(C)cccc1CC,inactive,
O=C(NC(=O)c1c(F)cccc1F)Nc1cc(Cl)c(OC(F)(F)C(F)C(F)(F)F)cc1Cl (stereo not given),inactive,
O=P(OCC(Br)CBr)(OCC(Br)CBr)OCC(Br)CBr (stereo not given),inactive,
N#Cc1nn(-c2c(Cl)cc(C(F)(F)F)cc2Cl)c(N)c1S(=O)C(F)(F)F (stereo not given),inactive,
CCCC1CCCCN1 (stereo not given),,3.63% [at 30.3 µM] (inactive)
CCCCCCCCCBr,,1.91% (inactive)
[CH3][Sn]([Cl])([Cl])[Cl],inactive,

SMILES,Potency,"activity change, negative = cytotoxicity"
CCOP(OCC)OCC,inactive,
Clc1ccc(C(c2ccc(Cl)cc2)C(Cl)Cl)cc1,inactive,
CCCCOCC1CO1 (stereo not given),inactive,
OCC(Br)CBr (stereo not given),,0.938% (inactive)
C=CC(=O)OCCO,inactive,
c1ccc(Nc2ccc3ccccc3c2)cc1,inactive,
CC(=NC#N)N(C)Cc1ccc(Cl)nc1,,9.57% (inactive)
CCCC(C)(COC(N)=O)COC(N)=O,,-0.593% (inactive)
CC(=O)C(Cl)Cl,,-0.15% (inactive)
COC(=O)C(Br)CBr (stereo not given),,0.824% (inactive)
C=CCSSCC=C,,-7.14% (inactive)
O=C1CC(=O)NC(=O)N1,,2.63% (inactive)
O=C(O)C1C(C(=O)O)C2(Cl)C(Cl)=C(Cl)C1(Cl)C2(Cl)Cl (stereo not given),inactive,
CC(C)=CC1C(C(=O)OCN2C(=O)C3=C(CCCC3)C2=O)C1(C)C (stereo not given),inactive,
Clc1ccc(C(c2ccccc2Cl)C(Cl)(Cl)Cl)cc1 (stereo not given),inactive,
N#CCCC#N,,3.9% (inactive)
N#Cc1ccccn1,inactive,
O=NN1CCCCC1,,3.69% (inactive)
C[C@H]1CCCC(=O)CCC/C=C/c2cc(O)cc(O)c2C(=O)O1,inactive,
Cc1cccc(N)c1C,inactive,
